Test results: PubChem BioAssay (NCI)
Compounds without any hit were thinned out: in the full panel of roughly 83,000, 20% have a hit.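 Cells were grown in 96-well plates and exposed to the test compound at a single concentration for 48 hours; results are reported as percent growth, with values below 10 considered active.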 Unmarked numbers belong to inactive results. Activity calls are given as the source filed them.

Assays:
Test in all cases: NCI-60 one-dose screen, 48 h (100 = growth as untreated, 0 = no growth, -100 = all killed)
SK-MEL-2 melanoma = settings: 10 µM unless noted
SN12C renal = settings: 10 µM unless noted
UO-31 renal = settings: 10 µM unless noted
TK-10 renal = settings: 10 µM unless noted
ACHN renal = settings: 10 µM unless noted
CAKI-1 renal = settings: 10 µM unless noted
A498 renal = settings: 10 µM unless noted
CCRF-CEM leukemia = settings: 10 µM unless noted
MOLT-4 leukemia = settings: 10 µM unless noted
SR leukemia = settings: 10 µM unless noted
RPMI-8226 leukemia = settings: 10 µM
OVCAR-8 ovarian = settings: 10 µM unless noted
OVCAR-5 ovarian = settings: 10 µM unless noted
OVCAR-4 ovarian = settings: 10 µM unless noted
SK-OV-3 ovarian = settings: 10 µM
IGROV1 ovarian = settings: 10 µM unless noted
OVCAR-3 ovarian = settings: 10 µM unless noted
HS 578T breast = settings: 10 µM unless noted
NCI/ADR-RES ovarian = settings: 10 µM unless noted

`Nc1nc(N)c(N=Nc2c(Br)cc(S(N)(=O)=O)cc2Br)c(N)n1` showed a growth (SK-MEL-2 melanoma) of 94.9%, a growth (SN12C renal) of 103% and a growth (UO-31 renal) of 98%. It also gave a growth (TK-10 renal) of 122%, a growth (ACHN renal) of 114% and a growth (CAKI-1 renal) of 99%. It also gave a growth (A498 renal) of 96.4%, a growth (CCRF-CEM leukemia) of 88.3% and a growth (MOLT-4 leukemia) of 95.2%. For the same compound, the growth (SR leukemia) was 34.5%, the growth (RPMI-8226 leukemia) was 106% and the growth (OVCAR-8 ovarian) was 98.4%. It also gave a growth (OVCAR-5 ovarian) of 109%, a growth (OVCAR-4 ovarian) of 124% and a growth (SK-OV-3 ovarian) of 108%. For the same compound, the growth (IGROV1 ovarian) was 105%, the growth (OVCAR-3 ovarian) was 73.1% and the growth (HS 578T breast) was 95.1%. It also gave a growth (NCI/ADR-RES ovarian) of 107%.

`Cc1nc2cc(Nc3nc(Nc4ccc(F)cc4)nc(-c4cccs4)n3)ccc2n1Cc1ccccc1` gave a growth (SK-MEL-2 melanoma) of 72.9%, a growth (SN12C renal) of 70.3% and a growth (UO-31 renal) of 36.5%. The growth (TK-10 renal) was 62.7%, the growth (ACHN renal) was 45.6% and the growth (CAKI-1 renal) was 70.2%. It also gave a growth (A498 renal) of 56%, a growth (CCRF-CEM leukemia) of 27.2% and a growth (MOLT-4 leukemia) of 23.5%. The growth (SR leukemia) was 18%, the growth (RPMI-8226 leukemia) was -0.339% (active) and the growth (OVCAR-8 ovarian) was 37%. For the same compound, the growth (OVCAR-5 ovarian) was 92%, the growth (OVCAR-4 ovarian) was 51% and the growth (SK-OV-3 ovarian) was 95.1%. It also gave a growth (IGROV1 ovarian) of 48.3%, a growth (OVCAR-3 ovarian) of 66.7% and a growth (HS 578T breast) of 50.3%. For the same compound, the growth (NCI/ADR-RES ovarian) was 57.3%.

In the case of `Cc1nc2ccc(Cl)cc2n1C`, the growth (SK-MEL-2 melanoma) is reported as 101%, the growth (SN12C renal) is reported as 101% and the growth (UO-31 renal) is reported as 102%. For the same compound, the growth (TK-10 renal) was 97.2%, the growth (ACHN renal) was 102% and the growth (CAKI-1 renal) was 101%. It also gave a growth (A498 renal) of 95.5%, a growth (CCRF-CEM leukemia) of 94.6% and a growth (MOLT-4 leukemia) of 97.7%. The growth (SR leukemia) was 96.7%, the growth (RPMI-8226 leukemia) was 97.4% and the growth (OVCAR-8 ovarian) was 101%. The growth (OVCAR-5 ovarian) was 103%, the growth (OVCAR-4 ovarian) was 114% and the growth (IGROV1 ovarian) was 106%. For the same compound, the growth (OVCAR-3 ovarian) was 109%, the growth (HS 578T breast) was 99.6% and the growth (NCI/ADR-RES ovarian) was 112%.

For `COc1ncc(F)c(OC)n1`, the growth (SK-MEL-2 melanoma) was 109%, the growth (SN12C renal) was 100% and the growth (UO-31 renal) was 86.9%. For the same compound, the growth (TK-10 renal) was 108%, the growth (ACHN renal) was 100% and the growth (CAKI-1 renal) was 94.5%. For the same compound, the growth (A498 renal) was 110%, the growth (CCRF-CEM leukemia) was 100% and the growth (MOLT-4 leukemia) was 94.7%. For the same compound, the growth (SR leukemia) was 94%, the growth (RPMI-8226 leukemia) was 101% and the growth (OVCAR-8 ovarian) was 97.3%. For the same compound, the growth (OVCAR-5 ovarian) was 97.9%, the growth (OVCAR-4 ovarian) was 90% and the growth (SK-OV-3 ovarian) was 97.8%. The growth (IGROV1 ovarian) was 103%, the growth (OVCAR-3 ovarian) was 114% and the growth (HS 578T breast) was 118%. The growth (NCI/ADR-RES ovarian) was 105%.

`COc1ccc(Nc2nc(NCCNc3ccnc4cc(Cl)ccc34)nc(N3CCOCC3)n2)cc1` showed a growth (SK-MEL-2 melanoma) of 78.8%, a growth (SN12C renal) of 61.4% and a growth (UO-31 renal) of 45.3%. It also gave a growth (TK-10 renal) of 103%, a growth (ACHN renal) of 63.2% and a growth (CAKI-1 renal) of 80.2%. For the same compound, the growth (A498 renal) was -17.7% (active), the growth (CCRF-CEM leukemia) was 56.4% and the growth (MOLT-4 leukemia) was 35.6%. The growth (SR leukemia) was 7.72% (active), the growth (RPMI-8226 leukemia) was 45.9% and the growth (OVCAR-8 ovarian) was 71.4%. The growth (OVCAR-5 ovarian) was 130%, the growth (OVCAR-4 ovarian) was 81.3% and the growth (SK-OV-3 ovarian) was 100%. The growth (IGROV1 ovarian) was 72.8%, the growth (OVCAR-3 ovarian) was 73.4% and the growth (HS 578T breast) was 66.3%. For the same compound, the growth (NCI/ADR-RES ovarian) was 76.2%.

`COc1ccc(CSc2nc3cc(OC)c(OC)cc3c(=O)n2-c2ccc(Cl)cc2)cc1` gave a growth (SK-MEL-2 melanoma) of 110%, a growth (SN12C renal) of 98.6% and a growth (UO-31 renal) of 71.2%. For the same compound, the growth (TK-10 renal) was 116%, the growth (ACHN renal) was 97.1% and the growth (CAKI-1 renal) was 91.2%. It also gave a growth (A498 renal) of 88.7%, a growth (CCRF-CEM leukemia) of 88.6% and a growth (MOLT-4 leukemia) of 101%. For the same compound, the growth (SR leukemia) was 102%, the growth (RPMI-8226 leukemia) was 90.8% and the growth (OVCAR-8 ovarian) was 98.7%. It also gave a growth (OVCAR-5 ovarian) of 94.2%, a growth (OVCAR-4 ovarian) of 103% and a growth (SK-OV-3 ovarian) of 105%. It also gave a growth (IGROV1 ovarian) of 104%, a growth (HS 578T breast) of 97.1% and a growth (NCI/ADR-RES ovarian) of 101%.

Work on `Cc1nc2cc(Nc3nc(Nc4ccc(F)cc4)nc(-c4ccc(Cl)cc4)n3)ccc2n1Cc1ccccc1` yielded a growth (SK-MEL-2 melanoma) of 83.6%, a growth (SN12C renal) of 77.1% and a growth (UO-31 renal) of 44.5%. The growth (TK-10 renal) was 112%, the growth (ACHN renal) was 71.6% and the growth (CAKI-1 renal) was 90.4%. The growth (A498 renal) was 70.3%, the growth (CCRF-CEM leukemia) was 3.88% (active) and the growth (MOLT-4 leukemia) was 0.841% (active). The growth (SR leukemia) was -19.4% (active), the growth (RPMI-8226 leukemia) was 0.193% (active) and the growth (OVCAR-8 ovarian) was 62.8%. It also gave a growth (OVCAR-5 ovarian) of 92.3%, a growth (OVCAR-4 ovarian) of 58.6% and a growth (SK-OV-3 ovarian) of 92.9%. For the same compound, the growth (IGROV1 ovarian) was 48.7%, the growth (OVCAR-3 ovarian) was 57.3% and the growth (HS 578T breast) was 75.4%. For the same compound, the growth (NCI/ADR-RES ovarian) was 59.1%.

Work on `CCCCCCCCCCCCCCNc1nc(CO)ncc1-c1ccc(C(F)(F)F)cc1` yielded a growth (SK-MEL-2 melanoma) of 94.6%, a growth (SN12C renal) of 102% and a growth (UO-31 renal) of 79.1%. It also gave a growth (TK-10 renal) of 98.9%, a growth (ACHN renal) of 102% and a growth (CAKI-1 renal) of 93.8%. The growth (A498 renal) was 86.4%, the growth (CCRF-CEM leukemia) was 93.6% and the growth (MOLT-4 leukemia) was 99.6%. It also gave a growth (SR leukemia) of 102%, a growth (RPMI-8226 leukemia) of 93.9% and a growth (OVCAR-8 ovarian) of 99.5%. For the same compound, the growth (OVCAR-5 ovarian) was 103%, the growth (OVCAR-4 ovarian) was 112% and the growth (SK-OV-3 ovarian) was 91.7%. The growth (IGROV1 ovarian) was 104%, the growth (OVCAR-3 ovarian) was 103% and the growth (HS 578T breast) was 93.2%. For the same compound, the growth (NCI/ADR-RES ovarian) was 100%.
